Screens as filed in PubChem.
Rab9 promoter act: activates the Rab9 promoter. Huh7 Rab9 promoter-luciferase reporter, luminescence, 24 h. Potency, µM (top dose mostly 9.22 µM), without a hit: top-dose activation, negative = inhibition, usual class: activators. hit rate 2.8% among 320,000. AID 485297; note: % of control where 0% means no effect; nearly all actives have a fitted effect of over 60% in size
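Measured in stably transfected Huh7 cells bearing a Rab9 promoter–luciferase construct: 24 h compound treatment at 37 °C, followed by luminescence detection.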
ELG1 genotoxic: inducers of genotoxicity in HEK293T ELG1-luciferase cells | AID 504466 | HEK293T ELG1-luciferase reporter, luminescence, 16 h | Potency, µM (doses to about 46 µM), inactives show at the top dose activity change, positive = activation, actives largely listed as activators | hit rate 1.3% among 330,000; note: % of control where 0% means no effect; nearly all actives have a fitted effect of over 60% in size
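Luminescence read-out: rising ELG1-luciferase signal, reflecting elevated ELG1 protein under genetic stress, flags genotoxic compounds. Cells were treated for 16 hr at 37 °C before ONE-Glo detection.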
KinaseGlo FLuc: counter-screen: inhibitors of Kinase-Glo firefly luciferase | Potency, µM (top dose mostly 38.3 µM), for the others: at the highest dose activity change, negative = inhibition, usual class: inhibitors | Q27757 | AID 1379 | Kinase-Glo luciferase, ATP luminescence, 8 min | hit rate 0.28% among 200,000; note: % is set by controls: 0 for no effect and ±100 for the full control effect; nearly all actives have a fitted effect of over 60% in size
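Compounds were added to a substrate mix at pH 7.2 (50 mM imidazole, 10 uM ATP, within the enzyme's linear range), followed by Kinase-Glo detection reagent; luminescence was measured after 8 minutes at ambient temperature.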
SMN2 splice enh: enhancers of SMN2 splice variant expression; HEK293 SMN2-luciferase splicing reporter, luminescence, 30-36 h; Potency, µM (highest dose often 46.1 µM), without a hit: top-dose activity change, positive = activation, most hits filed as activators; hit rate 2.8% among 210,000; note: % of control where 0% means no effect; nearly all actives have a fitted effect of over 55% in size
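HEK293 cells carry an SMN2 minigene-luciferase reporter in which exon 7 inclusion puts luciferase in frame. Cells were seeded at 2000 cells/well, attached for 10-12 hours, then exposed to compounds for 30-36 hours at 37C before ONE-Glo luminescence.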
NPC1 prom act: activates the NPC1 promoter; Huh7 NPC1 promoter luciferase reporter, 24 h; Potency, µM (titrated, usually from 9.22 µM), for the others: at the highest dose activation, hits mostly activators; hit rate 2.4% among 320,000; note: % of control where 0% means no effect; nearly all actives have a fitted effect of over 60% in size
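In 1536-well qHTS, Huh7 cells harboring an NPC1 promoter–luciferase construct received compound for 24 h; activation was quantified by luminescence following luciferase reagent addition.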
FLuc modulator: counter-screen for miR-21 project: firefly luciferase inhibitors or activators; P08659; purified FLuc, Km substrates, luminescence inhibition; Potency, µM (top dose mostly 57.5 µM), without a hit: top-dose activity change, negative = inhibition, hits mostly inhibitors; hit rate 6.9% among 360,000; AID 588342;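 note: plate controls were vehicle for no effect and reference inhibitor for full effect; nearly all actives have a fitted effect of over 55% in size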
Target sequence (P08659 whole entry, looked up): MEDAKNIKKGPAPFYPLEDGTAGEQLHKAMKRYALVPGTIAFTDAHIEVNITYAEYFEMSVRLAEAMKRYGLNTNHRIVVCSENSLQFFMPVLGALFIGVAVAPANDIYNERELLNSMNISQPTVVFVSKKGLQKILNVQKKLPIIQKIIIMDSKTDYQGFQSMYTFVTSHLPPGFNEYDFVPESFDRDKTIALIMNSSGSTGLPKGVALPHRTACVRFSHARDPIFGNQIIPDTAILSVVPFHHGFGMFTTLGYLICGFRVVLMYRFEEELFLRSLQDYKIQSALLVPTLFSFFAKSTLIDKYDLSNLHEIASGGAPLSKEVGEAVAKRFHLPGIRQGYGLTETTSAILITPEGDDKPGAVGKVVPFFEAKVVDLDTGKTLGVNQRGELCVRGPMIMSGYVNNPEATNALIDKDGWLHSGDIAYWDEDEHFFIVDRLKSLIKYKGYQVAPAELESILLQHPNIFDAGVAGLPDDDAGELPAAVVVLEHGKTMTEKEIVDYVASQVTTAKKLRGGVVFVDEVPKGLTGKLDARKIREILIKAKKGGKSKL
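Biochemical qHTS of compounds, final roughly 60 µM downward over six points, against 10 nM purified firefly luciferase using Km concentrations of substrates (10 uM D-luciferin, 10 uM ATP) in Tris acetate pH 7.5 buffer; luminescence output.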
An asterisk follows results filed as active; ? = inconclusive; . = not tested or not shown; ! = not active in a repeat; [ ] = remark or other dose. Hits are enriched below; roughly 7.3% of the tested compounds scored in any of these assays. Calls come from the whole dose curve; as a rule, active = well fitted curve in the direction sought with a large enough effect; inconclusive = small, poorly fitted or top-dose-only effect, or another doubt; inactive = no such curve, though single readings can be large; an effect the other way counts as inactive or inconclusive. Potency is the fitted concentration of half-maximal effect.

SMILES	Rab9 promoter act	ELG1 genotoxic	KinaseGlo FLuc	SMN2 splice enh	NPC1 prom act	FLuc modulator
CSc1ccccc1OCc1cc(C(=O)NCCC2CCCCO2)no1 (stereo unspecified)	14.4%	7.7%	.	.	?	?
C/C(=N\NC(=O)c1ccccc1)c1c(C)[nH]n(-c2ccccc2)c1=O	-19.9%	4.2%	.	.	-25.2%	-12.9%
CC(=O)c1cc(NC(=O)c2ccc(C)cc2)c(=O)oc1/C=C/N(C)C	20.7%	3.1%	6.6%	?	-1.1%	5.36µM*
O=C(O)Cc1ccc(NC(=O)c2ccc(Cl)c(Cl)c2)cc1	-4.7%	11.8%	0.7%	12.2%	2.4%	8.49µM*
CCn1c2ccccc2c2cc(NC(=O)c3ccco3)ccc21	8.3%	15.0%	1.7%	10.4%	6.4%	?
O=C(Nc1ccccc1)OCC1CCCN2CCCCC12 (stereo unspecified)	-2.2%	2.5%	-5.4%	13.4%	0.7%	-7.9%
CCC1CCCCN1C(=O)c1ccc2c(c1)N(Cc1cccc(Cl)c1)C(=O)c1ccccc1S2(=O)=O (stereo unspecified)	.	.	.	.	.	1.5%
O=C(N/N=C/c1cc(O)ccc1[N+](=O)[O-])c1ccc2c(c1)OCCO2	2µM*	?	.	.	?	0.601µM*
CN(C)/C=N/C(=S)Nc1ccc(Br)cc1F	3.98µM*	23.9%	-11.8%	28.5%	?	19µM*
Fc1ccc(C2=CC(c3ccco3)n3ncnc3N2)cc1 (stereo unspecified)	1.9%	1.4%	2.7%	8.4%	-5.7%	1.7%
CC(=O)Nc1cccc(Oc2ccc(-c3noc(C)n3)cc2)c1	1.58µM*	9.2µM*	3.3%	10µM*	3.16µM*	12µM*
Nc1c(-c2ccccc2)n[nH]c1-c1ccccc1	?	?	-9.2%	12.6µM*	2.82µM*	-3.7%[2.3 µM]
CN1CCN(C(=O)C(=O)Nc2c3c(nn2-c2cccc(Cl)c2)CSC3)CC1	.	.	.	.	.	0.6%
COCc1nnc(NC(=O)c2cc3ccccc3o2)s1	?	?	.	.	?	19µM*
N#C/C(=C\c1ccc[nH]1)C(=O)c1ccccc1	4.5%	17.9%	.	.	-1.4%	16.9µM*
S=c1nc(-c2ccccc2)c(-c2ccccc2)n[nH]1	-1.4%[1.84 µM]	-3.6%	.	.	-7.2%	-2.6%
O=C1c2ccccc2CN1c1ccccc1	2µM*	?	.	.	?	16.9µM*
O=C(N/N=C/c1c(F)cccc1Cl)c1cc(C2CC2)[nH]n1	?	?	.	.	?	16.9µM*
COc1ccc(/C=N/NC(=O)c2cc(-c3ccccc3)nc3ccccc23)cc1O	1.2%	-6.0%	.	.	1.7%	5.36µM*
COc1cc(/C=C(\C#N)c2nc3ccccc3[nH]2)cc(Br)c1OCc1ccccc1	-7.7%	7.3%	-0.3%	-41.7%	-2.0%	-9.1%
CCOC(=O)c1cc(-c2ccc(F)cc2)n(CCC(=O)Nc2nc3ccc(OC)cc3s2)c1C	.	.	.	.	.	-2.3%
CC(=O)Nc1ccc2c(c1)ncn2-c1ccccc1	1.41µM*	20.6µM*	.	.	2.82µM*	10.7µM*
Cc1nn2c(N)c(-c3ccccc3)cnc2c1-c1ccc(Cl)cc1	3.55µM*	?	.	.	2.51µM*	5.36µM*
O=C(N/N=C/c1ccccc1[N+](=O)[O-])c1ccc2c(c1)OCCO2	?	?	.	.	0.631µM*	0.239µM*
O=C(OCC(=O)c1ccc(Cl)cc1Cl)c1cnccn1	-1.5%	2.9%	.	.	-1.1%	12µM*
O=C(NC1CCCCCCC1)c1ccccc1-c1ccccc1	-7.3%	-0.6%	2.6%	-33.1%	-5.3%	3.0%
FC(F)(F)c1cccc(-c2nc3nc(Cl)c(Cl)nc3[nH]2)c1	?	14.3%	-4.4%[7.66 µM]	-30.9%[9.22 µM]	?	4.26µM*
COc1cccc(/C=C/c2ccccn2)c1O	2.82µM*	7.3µM*	.	.	1.26µM*	3.01µM*
Cc1ccc(NC(=O)CN2C(=O)COc3ccc(S(=O)(=O)N4CCCCCC4)cc32)c(C)c1	.	.	.	.	.	-3.1%
CCOc1c2ccc(C(=O)N[C@H](C)C3CCCCC3)cc2nn1CCOC	2.7%	-1.0%	-0.3%	12.2%	-3.2%	2.3%
